According to PubChem BioAssay AID652042 (Broad Institute, 2013):
Hit rate of the full screen: of about 1,100 compounds, about 350 (32%) were called active. The list is a sample of the results. Measured potencies and affinities stand elsewhere. Unmarked numbers belong to inactive results. How the calls were made is not given here.

assay: CEM21 lymphoblast cell cytotoxicity, dose response, cytotoxicity control for viral fusion inhibitor project, CellTiter-Glo luminescence, cherry-picked (AID 652042); details: CEM21 cells viability, CellTiter-Glo ATP luminescence, 24 h; series mostly up to 35 µM; activity change, negative = cytotoxicity: at the top concentration

Structure (SMILES) | activity change, negative = cytotoxicity
O=C1c2cccnc2C(Nc2ccc(S(=O)(=O)N3CCCCCC3)cc2)N1Cc1ccccc1 (stereo not drawn) | -1.75%
C[C@H]1CN([C@@H](C)CO)C(=O)c2ccccc2-c2ccccc2CO[C@H]1CN(C)S(=O)(=O)c1cccc(C#N)c1 | -13.5%
C[C@H]1CN([C@@H](C)CO)C(=O)c2ccccc2-c2ccccc2CO[C@@H]1CN(C)C(=O)CCC(F)(F)F | 1%
CC(OC(=O)c1ccc(NC(=O)CC#N)cc1)C(=O)NCCC1=CCCCC1 (stereo not drawn) | -9.3%
Cc1ccc(S(=O)(=O)NCC(=O)OCC(=O)NCc2ccc3c(c2)OCO3)cc1 | 9.32% [at 16 µM]
Cc1nc2ccccc2c2oc(C(=O)NCc3ccc4c(c3)OCO4)cc12 | -2%
C[C@@]12C(=O)N(c3cccc(Cl)c3)C(=O)N1[C@H](c1ccc(Cl)cc1)[C@@H]1C(=O)N(C3CCCCC3)C(=O)[C@@H]12 | -18.4%
COc1ccc(C(O)c2nc3ccccc3n2C)cc1OC (stereo not drawn) | -1.11%
CCCCCCCn1c(NC(=O)CC)nc2ccccc21 | -26%
Cc1ccc2cc(C#N)c(NCCNC(=O)C3CCC3)nc2c1C | -0.969%
CC1=NN(C(=O)c2ccccc2)C(O)(c2ccc(Br)cc2)C1 (stereo not drawn) | -5.67%
Cc1ccc(S(=O)(=O)N(C)C[C@@H]2Oc3ccc(NC(=O)Cc4cn(C)c5ccccc45)cc3CC(=O)N([C@H](C)CO)C[C@@H]2C)cc1 | -7.68%
CC(C)CNC(=O)c1ccccc1NC(=O)c1ccccc1N(C)S(=O)(=O)c1ccccc1 | -4.43%
CNC[C@H]1Oc2c(NC(=O)Nc3cccc4ccccc34)cccc2C(=O)N([C@H](C)CO)C[C@H]1C | -11.5%
CC(=O)c1c(C)[nH]c(C(=O)OCC(=O)Nc2ccc(Cl)c(S(=O)(=O)N(C)C)c2)c1C | -12%
Cc1nc2ccc(NC(=O)c3cc(S(=O)(=O)N(C)c4ccccc4)ccc3Cl)cc2s1 | -9.18%
CC[C@@]1(C(=O)OC)N[C@H](CN(C)C(=O)Nc2ccc(OC)cc2)[C@@H]2C(=O)N(Cc3ccccc3)C(=O)[C@@H]21 | 1.04%
COc1ccc(CCNC(=O)COC(=O)c2cccn2C)cc1 | 3.42%
COc1ccc(CCCC(=O)NCCc2ccccc2)c(C)c1 | 3.67%
CCOC(=O)c1c(C)[nH]c(C)c1C(=O)COC(=O)[C@@H](NC(=O)c1ccccc1OCC)C(C)C | -7.56%
COc1ccccc1N(C)S(=O)(=O)c1ccc(Cl)c(C(=O)NCC2(N(C)C)CCCCC2)c1 | -3.25%
C[C@H](CO)N1C[C@H](C)[C@@H](CN(C)S(=O)(=O)c2ccc(F)cc2)Oc2ccc(NS(=O)(=O)c3cn(C)cn3)cc2CC1=O | -1.97%
CC(C)(C)N1C(=O)[C@H]2[C@@H](c3ccc(Br)cc3)N3C(=O)N(c4cccc(Cl)c4)C(=O)[C@@]3(C)[C@H]2C1=O | -7%
CC[C@@]12C(=O)N(c3cccc(F)c3)C(=O)N1[C@H](c1ccc(Br)cc1)[C@@H]1C(=O)N(C(C)(C)C)C(=O)[C@@H]12 | -2.79%
Cc1cc(C)c2nc(C(F)(F)F)nc(N3CCN(C(=O)c4ccco4)CC3)c2c1 | -15.5%
CCC(NS(=O)(=O)c1c(C)[nH]c(=O)[nH]c1=O)C12CC3CC(CC(C3)C1)C2 (stereo not drawn) | -0.446%
CC1=C(C(=O)OCc2ccc3c(c2)OCO3)C(c2ccc(F)cc2)NC(=O)N1 (stereo not drawn) | -24.2%

Structure (SMILES) | activity change, negative = cytotoxicity
COC(=O)C1=C(C)N(Cc2ccc(Cl)cc2)C(=S)NC1c1ccc(OC)cc1 (stereo not drawn) | -15.5%
CCN(CC)CCN(C(=O)c1cc(Cl)sc1Cl)c1nc2cc3c(cc2s1)OCO3 | -6.58%
CCN(C[C@H]1N[C@@](C)(C(=O)OC)[C@H]2C(=O)N(Cc3ccccc3)C(=O)[C@@H]12)C(=O)Nc1ccc(C)cc1 | 0.443%
COc1ccc(S(=O)(=O)n2ccc(-c3ccc(OCCN(C)c4ccccn4)cc3)n2)cc1 | -11%
S=c1nc[nH]c2c1[nH]c1ccc(Cl)cc12 | 4.8%
Clc1ccc2c(c1)C1=C(C(c3ccncc3)O2)C(c2ccc(Br)cc2)n2ncnc2N1 (stereo not drawn) | -15.2%
CCS(=O)(=O)N1Cc2ccccc2CC1C(=O)NCC12CC3CC(CC(C3)C1)C2 (stereo not drawn) | -8.57%
CCN1C[C@@H]2[C@@H]3C(=O)N(Cc4ccccc4)C(=O)[C@@H]3[C@](CC)(C1=O)N2C(=O)c1ccc(C(C)(C)C)cc1 | -8.21%
COc1ccc2c(c1)[C@H]1[C@H](CO2)[C@H](c2ccccc2)[C@]2(C)C(=O)Nc3cc(OC)c(OC)cc3C(=O)N12 | -21.9%
C[C@@]12C(=O)N(Cc3ccc(F)cc3)CC(=O)N1[C@H]1c3cc(Cl)ccc3OC[C@@H]1[C@@H]2c1ccccc1 | -14.9%
O=C(O)c1cccc(COc2ccc3c(c2)CCC3)c1 | -6.13%
COc1ccc([C@H]2/C=C\CN(C(=O)C3CC3)[C@@H](C)C(=O)N2Cc2ccc(F)cc2)cc1 | -13%
CCC(C)(C)NC(=O)C(c1ccc(C)cc1)N(CC1CCCO1)C(=O)c1csnn1 (stereo not drawn) | -7.66%
O=C(CN1CCCN(Cc2ccc(F)cc2Cl)C1=O)NC1CCCCCCC1 | -13.4%
CCN(CCn1cccn1)C(=O)CC1C(=O)NCCN1CCc1ccccc1 (stereo not drawn) | 0.382%
O=C(C[C@H]1C[C@@H]2c3cc(NC(=O)C4CCC4)ccc3O[C@@H]2[C@@H](CO)O1)NCC(F)(F)F | 0.34%
Cc1ccc(C)c(CS(=O)(=O)c2cn(CC(=O)N3CCC(C)CC3)c3ccccc23)c1 | -0.307%
CCCCN1CC(=O)N2[C@H]3c4ccccc4OC[C@@H]3[C@H](c3ccccc3)[C@]2(C)C1=O | -0.526%
Cc1ccc(-n2nnnc2SCn2nnc3ccccc3c2=O)c(C)c1 | -14.6%
COc1cc(CSc2nnnn2-c2ccc(C)cc2)cc(OC)c1OC | -10.6%
O=C(NCc1ccccc1)[C@@H]1CCCN1C(=O)[C@@H]1CCCN1C(=O)c1cccc2ccccc12 | -11.3%
Cc1ccc(S(=O)(=O)N2CCC(=O)N(CCOCc3ccc(C(F)(F)F)cc3)CC2)cc1 | -20.8%
NC(=O)c1sc2nc3c(c(-c4ccccc4)c2c1N)CCC3 | -5.51%
COc1ccc(N(CC(=O)NCCSCc2ccc(Cl)cc2)S(C)(=O)=O)cc1Cl | -10.3%
Cc1ccc(N2C(=O)N3[C@H](c4cccc(C)c4)[C@@H]4C(=O)N(Cc5ccccc5)C(=O)[C@@H]4[C@]3(C)C2=O)cc1 | -4.42%
O=C(NCc1ccco1)c1ccc(Cn2c(=O)c3sccc3n(Cc3ccc(F)cc3)c2=O)cc1 | -5.39%
